Among all 300,000 compounds or so, about 37,000 (12%) were called active. Many of the other results were omitted from the sample, so actives are more common in it than they were. Values without a mark were called inactive. Rule as the data show it: active = max response mostly above about 13% (no sharp cut-off); inactive = mostly below about 14%.
experiment: Cycloheximide Counterscreen for Small Molecule Inhibitors of Shiga Toxin; conditions: cell reporter, cycloheximide protein synthesis inhibition counterscreen; hits give high values; also: read at 38.3 µM for the half of the compounds with a filed dose; 0% is about no effect

With `CCOC(=O)CSc1nnc(-c2ccncc2)o1` as the compound, how does the max response read?
Its max response is 1.84%.

With `Cc1cccc(NS(=O)(=O)c2cc(Cl)ccc2Cl)n1` as the compound, how does the max response read?
Its max response is -0.991%.

Which max response does the source give for `COc1ccc(OCCCON2C(=O)c3ccccc3C2=O)cc1` here?
The max response was -3.07%.

For `N#Cc1ccc(/C=C2\CCn3c2nc2cc(C(=O)O)ccc2c3=O)cc1`, which max response is on record?
Its max response is -2.31%.

With `C[C@H]1[C@H]2c3nc4ccccc4n3C[C@H]1ON2C1CCCCC1` as the compound, how does the max response read?
Its max response is 2.13%.

With `COc1ccc(CCNS(=O)(=O)c2cccc3cccnc23)cc1OC` as the compound, how does the max response read?
Its max response is -1.86%.

Which max response does the source give for `COc1ccccc1OCCNc1cc(N2CCOCC2)ccc1[N+](=O)[O-]` here?
The max response was 24.7% (active).

For `CN1/C(=C\C=C2\N=C(c3ccc(F)cc3)OC2=O)C(C)(C)c2ccccc21`, which max response is on record?
Its max response is -1.91%.

Which max response does the source give for `Cc1ccc(CN2CCC(N3CCC(C(=O)NCC4CCCO4)CC3)CC2)o1` (stereo not given) here?
Its max response is 4.92%.

Which max response does the source give for `CC(=O)Nc1ccc(C(=O)/C=C/c2ccc[nH]2)cc1` here?
Its max response is 49.8% (active).

For `C=CCn1c(SCn2nnc3ccccc3c2=O)nnc1-c1ccc(Cl)cc1`, which max response is on record?
The max response was 8.6%.

For `CCCN(CC1COc2ccccc2O1)C(=S)Nc1ccc(C)cc1` (stereo not given), which max response is on record?
The max response was -5.79%.

With `Cc1ccc(OCC(=O)Nc2ccc(NC(=O)c3cccs3)cc2)c(C)c1` as the compound, how does the max response read?
The max response was -4.62%.

With `O=C(OCc1ccccc1F)c1ccc2c(c1)OCCO2` as the compound, how does the max response read?
The max response was 33% (active).

With `CCOC(=O)c1c(C)[nH]c(C2=NNC(=NC(C)COC)SC2)c1C` (stereo not given) as the compound, how does the max response read?
The max response was 42.6% (active).

Which max response does the source give for `O=C(Nc1ccccc1Cl)Nn1cnnc1` here?
Its max response is 6.34%.

With `CC(=O)Oc1ccc(-c2nc3c(C)cccc3c(=O)o2)cc1` as the compound, how does the max response read?
Its max response is -4.07%.

Which max response does the source give for `CCOC(=O)N1CCC(NC(=O)c2ccc3nc(N4CCOCC4)sc3c2)CC1` here?
Its max response is -1.55%.

With `O=C1CCCC(O)=C1N=Nc1ccc2ncsc2c1` as the compound, how does the max response read?
Its max response is 49.2% (active).

Which max response does the source give for `O=C(NCCCN1CCOCC1)c1ccc2c(c1)N(Cc1cccc(F)c1)C(=O)c1ccccc1S2` here?
The max response was -7.81%.

With `Fc1ccccc1CCNc1nnnn1-c1ccccc1` as the compound, how does the max response read?
The max response was 0.858%.

With `Cc1cc(O)ccc1-c1cnc2ccccc2n1` as the compound, how does the max response read?
The max response was 34.4% (active).

With `O=C(CCN1CCCCC1)N=Nc1c(O)[nH]c2ccccc12` as the compound, how does the max response read?
Its max response is 2.5%.

For `CC(C)(CNC(=O)c1ccc(Cl)c(S(=O)(=O)N2CCc3ccccc3C2)c1)N1CCOCC1`, which max response is on record?
Its max response is -3.28%.

Which max response does the source give for `Cc1ccccc1-n1cc(CNC(=O)C2CCC(=O)N(C3CC3)C2)cn1` (stereo not given) here?
The max response was -1.75%.

Which max response does the source give for `COc1ccc(/C=N/NS(=O)(=O)c2ccc(NC(C)=O)cc2)cc1` here?
Its max response is -2.62%.

For `CC(NC(=O)COC(=O)C1CCN(S(=O)(=O)c2ccccc2C(F)(F)F)CC1)c1ccccc1` (stereo not given), which max response is on record?
The max response was -0.765%.

With `COc1ccc(-c2csc(NC3OC(=O)c4ccccc43)n2)cc1` (stereo not given) as the compound, how does the max response read?
Its max response is 20% (active).

For `Cc1cccc(NC(=O)COc2ccc(Br)cc2C)n1`, which max response is on record?
Its max response is 42.7% (active).

Which max response does the source give for `COc1cc(C(=O)N2CCN(C)CC2)cc(OC)c1OC` here?
The max response was -1.54%.

For `COc1ccc(-n2ncc3c2CC(C)(C)CC3NC(=O)CCc2c(C)nn(C)c2C)cc1` (stereo not given), which max response is on record?
The max response was 0.573%.

For `Cc1ccc(NC(=O)c2oc3ccccc3c2C)c([N+](=O)[O-])c1`, which max response is on record?
The max response was 29.7% (active).

With `CN(c1ccc(OCC(=O)O)cc1)S(=O)(=O)c1ccc2ccccc2c1` as the compound, how does the max response read?
Its max response is -2.07%.

Which max response does the source give for `COc1cccc(CN2CCN(Cc3ccc4cccc(F)c4n3)CC2CCO)c1` (stereo not given) here?
Its max response is -3.47%.

With `CCn1c(CSc2nc(C)cc(C)n2)nnc1SCC(N)=O` as the compound, how does the max response read?
Its max response is -2.49%.

With `CCCN(CCC)c1ccc(C(O)c2nnc(-c3ccccc3)o2)cc1` (stereo not given) as the compound, how does the max response read?
The max response was 26.9%.

Which max response does the source give for `COC(=O)c1c(C)c(C)nc(N)c1C#N` here?
Its max response is 5.15%.

Which max response does the source give for `CN(C)C(=O)CCC(=O)N1CCCCC1C(=O)Nc1ccc(Oc2ccccc2F)cc1` (stereo not given) here?
Its max response is -1.6%.

With `Cn1c(SCC(=O)N2CCCC2)nnc1-c1cccs1` as the compound, how does the max response read?
The max response was 11.6%.

For `O=C(NCCCN1CCCC1=O)C(=O)NCC1OCCN1S(=O)(=O)c1ccc(Br)cc1` (stereo not given), which max response is on record?
Its max response is 0.895%.

With `CCN(CC)c1ccc(NC(=O)CCc2nnc3ccc(N4CCCCC4)nn23)c(C)c1` as the compound, how does the max response read?
Its max response is -1.8%.

For `CC(=O)c1c(C)[nH]c(C(=O)NCc2ccc(C)cc2)c1C`, which max response is on record?
Its max response is 15.3%.

Which max response does the source give for `Cc1ccc2oc(C(=O)N3CCN(C)C[C@@H]3C(C)C)c(C)c2c1` here?
Its max response is 22.3% (active).

Which max response does the source give for `CCOC(=O)C(Cc1ccccc1)NC(=O)CCC(=O)c1ccc(OC)cc1` (stereo not given) here?
Its max response is -1.47%.

For `Cc1ccc(-c2csc(-c3cc(C)on3)n2)cc1`, which max response is on record?
Its max response is 17% (active).

With `COc1ccc(Cc2nnc(NC(=O)c3ccc(OC)cc3OC)s2)cc1` as the compound, how does the max response read?
Its max response is 31.5% (active).

With `Cc1ccc2c(c1)NCC(C(=O)NC1CCC(C)CC1)O2` (stereo not given) as the compound, how does the max response read?
Its max response is 41.1% (active).

Which max response does the source give for `Cc1cc(F)ccc1NC(=S)NCCc1ccccc1` here?
Its max response is 5.78%.

With `N=c1n(CCc2ccccc2)c2ccccc2n1Cc1ccccc1F` as the compound, how does the max response read?
The max response was -8.79%.

Which max response does the source give for `Cc1cccc(NC(=S)NC23CN4CN(CN(C4)C2)C3)c1` here?
Its max response is 0.709%.

Which max response does the source give for `Cn1cc(C(=O)NCc2ccccc2F)cn1` here?
The max response was -3.82%.

With `C[C@@]12C(=O)N(c3cccc(Br)c3)C(=O)N1[C@H](c1ccc(Cl)cc1)[C@@H]1C(=O)N(C3CCCCC3)C(=O)[C@@H]12` as the compound, how does the max response read?
Its max response is -2.82%.

With `CCOc1ccc2c(=O)c(-c3ccc4c(c3)OCCCO4)c(C)oc2c1` as the compound, how does the max response read?
The max response was 7.6%.

For `COCCCC1CCN(C(=O)C2CCC(=O)N(C3CCCCCC3)C2)CC1` (stereo not given), which max response is on record?
The max response was -2.1%.

Which max response does the source give for `CC1Cc2ccccc2N1C(=O)c1cc2sccc2n1Cc1ccccc1` (stereo not given) here?
The max response was 10.4%.

With `CC(=O)c1nc2ccccc2n1Cc1ccccc1` as the compound, how does the max response read?
The max response was -1.93%.

Which max response does the source give for `O=c1c2ccccc2nc2n1C(CSCc1cccc(C(F)(F)F)c1)CS2` (stereo not given) here?
The max response was 1.18%.

With `O=C(O)c1cc(S(=O)(=O)N(Cc2ccccc2)c2ccccc2)ccc1Cl` as the compound, how does the max response read?
The max response was -0.844%.

For `CCc1ccc(NC(=O)CCNS(=O)(=O)c2cccs2)cc1`, which max response is on record?
The max response was 21.6% (active).

Which max response does the source give for `CC(=O)c1ccccc1OCc1ccc(C(=O)c2ccccc2)cc1` here?
The max response was 2.75%.
